“And” between values parts separate entries of the source, which are not always exact repeats. Equal entries are not always repeated. Where a structure was tested more than once in an assay, its records may differ in their call. The source made the active and inactive calls.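 Rule for the calls: active = thallium flux through the channel raised or lowered by more than 3 SD from vehicle-only wells, actives on both sides; inactive = the rest.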
These compounds were tested on R275C/Slo1WT/beta2 (assay: modulators of BK channel variants, profiling panel, selectivity assay, cell-based, U2OS BacMam, thallium flux, beta subunits (AID 1259406;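 note: initial slope of Thallos dye fluorescence rise after thallium is added; log ratio against the mean of 0.3% DMSO vehicle wells on the same plate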)). Conditions: at 30 µM.

**Q.** `O=C(O)COCCN1CCN(C(c2ccccc2)c2ccc(Cl)cc2)CC1` (stereo not given) was tested. Which log fold change Tl+ flux did it give?
**A.** -0.0639 (inactive)

**Q.** Which log fold change Tl+ flux does the source give for `Clc1ccccc1CN1CCc2sccc2C1` here?
**A.** 0.00594 (inactive)

**Q.** Which log fold change Tl+ flux does the source give for `C[N+]1(C)CCC(OC(=O)C(O)(c2ccccc2)C2CCCC2)C1` (stereo not given) here?
**A.** 0.0815 (active) and 0.0504 (inactive)

**Q.** How did the log fold change Tl+ flux turn out when `CC(C)(C(=O)O)c1ccc(C(O)CCCN2CCC(C(O)(c3ccccc3)c3ccccc3)CC2)cc1` (stereo not given) was run?
**A.** 0.0197 (inactive)

**Q.** Which log fold change Tl+ flux does the source give for `CC(C)n1c(/C=C/[C@@H](O)C[C@@H](O)CC(=O)O)c(-c2ccc(F)cc2)c2ccccc21` here?
**A.** 0.0615 (inactive)
